The entries come from a sample that favours hits as a whole.
RGS4 inhibitor – blocks human RGS4-accelerated GTP hydrolysis; Potency, µM (highest dose often 114 µM), for inactives: at the top dose activity change, negative = inhibition, hits mostly inhibitors; Transcreener GDP fluorescence polarization, RGS4-accelerated GTP hydrolysis; actives 0.039% (n = 390,000); further: potency means the concentration at half of the fitted maximal effect; on the % scale 0 is the no-effect control and ±100 the full control effect; nearly all actives have a fitted effect of over 75% in size
Target sequence (P49798 whole entry, looked up): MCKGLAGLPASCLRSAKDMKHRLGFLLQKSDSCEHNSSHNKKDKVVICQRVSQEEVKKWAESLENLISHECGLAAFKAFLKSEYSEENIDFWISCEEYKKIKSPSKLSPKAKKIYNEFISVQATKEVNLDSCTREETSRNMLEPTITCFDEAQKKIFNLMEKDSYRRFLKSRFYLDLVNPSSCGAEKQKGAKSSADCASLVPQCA
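MLSMR compounds (23 nl, pin-transferred) preincubated 10 min at room temperature with a 500nM (2x) first reagent, then RGS4 at 900nM (2x) plus Transcreener GDP mix added; fluorescence polarization (620/688 nm) read before and after 90 min at 30 °C.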
IDH1 R132H inh – human IDH1 R132H inhibition; IDH1-R132H enzyme, NADPH consumption, diaphorase/resazurin fluorescence; actives 0.093% (n = 390,000); O75874; Potency, µM (titrated, usually from 76.6 µM), for the others: at the top dose activity change, negative = inhibition, usual class: inhibitors; further: potency means the concentration at half of the fitted maximal effect; on the % scale 0 is the no-effect control and ±100 the full control effect; nearly all actives have a fitted effect of over 65% in size
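IDH1-R132H (0.5 ug/mL dispensed) in pH 7.5 Tris buffer was preincubated 30 min with compound, then given a substrate mix of 0.016 mM NADPH and 2 mM alpha-KG for 80 min at room temperature; remaining NADPH was read by diaphorase/resazurin fluorescence.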
LDHA inh – LDHA (human) enzyme inhibition; P00338; purified LDHA, NADH/diaphorase-resazurin fluorescence; stronger effect = lower value; activity change, % (values are at about 110 or 230 µM); actives 0.15% (n = 480,000); AID 1347041; in the data active means activity change below about -30%; inconclusive means mostly about -25% to -30%;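 further: plate controls were DMSO wells for no effect and wells without enzyme for full effect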
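Remaining NADH was detected by diaphorase (0.133 mg/mL) converting 37 µM resazurin to fluorescent resorufin, read at 0 and 20 minutes. The preceding 5-minute room-temperature reaction used 2 nM LDHA, 0.2 mM sodium pyruvate and 0.06 mM NADH at pH 7.4.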
ClpP mod – qHTS Assay for Activators of ClpP; ATP-dependent Clp protease proteolytic subunit (Bacillus subtilis (strain 168)), P80244; purified B. subtilis ClpP, FRET peptide cleavage, 20 min; Potency, µM (titrated, usually from 57.5 µM), without a hit: top-dose activity change, negative = active; actives 1.9% (n = 340,000); active means well fitted falling curve with a large enough effect; inconclusive means small, poorly fitted or top-dose-only effect; inactive means no such curve, though single readings can be large or run the other way; further: potency means the concentration at half of the fitted maximal effect; the source files actives as falling curves though it sought activators and does not explain the sign; nearly all actives have a fitted effect of over 65% in size
Target sequence (P80244 whole entry, looked up): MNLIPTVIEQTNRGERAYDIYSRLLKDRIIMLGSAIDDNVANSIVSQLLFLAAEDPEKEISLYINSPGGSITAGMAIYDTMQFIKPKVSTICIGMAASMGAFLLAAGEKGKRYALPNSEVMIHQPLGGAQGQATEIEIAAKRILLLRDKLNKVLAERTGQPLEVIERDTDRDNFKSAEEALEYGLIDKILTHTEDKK
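ClpP 10 microg/mL final, pH 8 Tris/KCl buffer with BSA, glycerol, Tween-20; compound pinned in; FRET-FV substrate; RT 20 min; Ex320/Em430; ΔFRET vs ADEP 5.8 microM, DMSO, no enzyme.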
Mito fusion yeast – mitochondrial division inhibition or fusion activation; actives 0.23% (n = 320,000); S. cerevisiae fusion-defective mutant growth rescue, CellTiterGlo 48 h; Potency, µM (top dose mostly 46.1 µM), for inactives: top-dose growth rescue (activation), usual class: activators; further: potency means the concentration at half of the fitted maximal effect; % of control where 0% means no effect; nearly all actives have a fitted effect of over 45% in size
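Yeast fusion mutant, YPEG (non-fermentable carbon), compound, 48 h at 37C non-permissive; CellTiterGlo added, 10 min RT, luminescence read. Rescued growth = division inhibition.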
ASM inhibitor – inhibitors of human secretory acid sphingomyelinase. actives 0.006% (n = 340,000). P17405. placental ASM, HMU-PC fluorogenic substrate, 60 min. Potency, µM (top dose mostly 57.5 µM), for inactives: at the highest dose activity change, negative = inhibition, hits mostly inhibitors; further: potency means the concentration at half of the fitted maximal effect
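Fluorescence read-out (Ex 386 nm, Em 447 nm) after stopping the reaction at pH 10. Enzyme: ASM from human placenta; substrate HMU-PC0, 9 uM final; 60 min, 37 °C. Compound preincubation 10 min, ambient temperature.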
Active calls of the source: *; i = inactive; ? = inconclusive; nt = no result given; [ ] = another dose, or the depositor's remark. Unless noted, the call rests on the fitted dose curve; in most records, active means well fitted curve in the direction sought with a large enough effect; inconclusive means small, poorly fitted or top-dose-only effect, or another doubt; inactive means no such curve, though single readings can be large; an effect the other way counts as inactive or inconclusive.

SMILES | RGS4 inhibitor | IDH1 R132H inh | LDHA inh | ClpP mod | Mito fusion yeast | ASM inhibitor
Cn1c2ccccc2c2c(C(=O)NCCCN3CCCC3=O)cn(C3CCCCC3)c(=O)c21 | -19% | 11% | -2 | 14µM* | -3% | 9%
COC(=O)C1C(=O)C=C(N2CCOCC2)CC1(C)C (stereo not given) | -18% | 8% | -6 | 13µM* | -3% | -6%
COc1cc(NC(=O)Cc2ccsc2)ccc1N1CCCC1=O | nt | nt | 1 | nt | nt | nt
CN(c1ccc(C(=O)NCCSCc2ccc(Cl)cc2)cc1)S(=O)(=O)c1ccccc1 | -4% | -2% | -3 | 28µM* | 8% | -1%
COCCNc1nc(-c2cc(F)ccc2C)c2sc(-c3ccccc3)cc2n1 | nt | nt | -13 | 5% | nt | nt
COc1ccc(-c2cc3ccc(OC(C)=O)cc3oc2=O)cc1 | nt | nt | 6 | nt | nt | nt
CC(c1ccccc1)N(C)C(=O)/C=C/c1ccc(Br)s1 (stereo not given) | nt | nt | 7 | nt | nt | nt
COCc1cc(=O)[nH]c2cc(NC(=O)C3CC3)c(C)cc12 | 12% | 9% | 7 | 20µM* | -7% | 0%
Cc1cc(Br)ccc1NC(=O)c1cc2c(s1)-c1ccccc1SC2 | -1% | nt | 1 | 14µM* | nt | nt
Cc1ccccc1-c1cc2nc(C)c(C)c(=O)n2[nH]1 | -4% | 19% | -8 | 29% | -2% | -2%
CCOc1ccc2[nH]c(=O)c(CN(Cc3ccccc3OC)C(=O)c3ccccc3)cc2c1 | 23% | 1% | -13 | 32µM* | -3% | 9%
CCCCn1cnc2c(SCCc3ccccc3)nc(N)nc21 | 11% | 0% | -2 | 28µM* | nt | -1%
c1ccc(CNCC(c2ccccc2)N2CCCC2)cc1 (stereo not given) | nt | nt | 1 | nt | nt | nt
CC(=O)NCC(=O)N(c1ccc(C)cc1)C1(C(=O)Nc2c(C)cccc2C)CCCCC1 | nt | nt | -1 | nt | nt | nt
Clc1ccccc1Cn1c(/C=C/c2ccco2)nc2ccccc21 | ? | 3% | -2 | 28µM* | -5% | 130%
COc1ccccc1C1C(C(=O)OCc2ccccc2)=C(C)NC2=C1C(=O)CCC2 (stereo not given) | nt | nt | 3 | nt | nt | nt
O=C1c2[nH]nc(-c3ccccc3O)c2C(c2cccc(O)c2)N1Cc1ccco1 (stereo not given) | -52% | 5% | -2 | 1% | -1% | -11%
CC(Nc1oc(-c2ccc(COc3ccccc3)o2)nc1C#N)c1ccccc1 (stereo not given) | 8% | -12% | 1 | 4% | nt | nt
O=C(Nc1ccc(-c2nc3ccccc3o2)cc1)C1CCCO1 (stereo not given) | -17% | -1% | 0 | 16µM* | 8% | 0%
COc1ccc(-c2cc(C(=O)OC3CCOC3=O)c3ccccc3n2)cc1 (stereo not given) | 25% | 3% | -13 | 25µM* | 0% | 292%
Cc1ccc(S(=O)(=O)Nc2c(NC3CCCC3)c3ccccc3oc2=O)cc1 | nt | nt | -7 | nt | nt | nt
CC(C)=CCC/C(C)=C/CNC(=O)C[C@H]1C[C@H](C(=O)N2CCOCC2)[C@@]2(C)c3[nH]c4cc(CCC(=O)N(C)C)ccc4c3CCN2C1=O | 5% | -1%[38.3 µM] | 0 | -1% | nt | -4%
COc1ccc(-c2c(NC(C)=O)n(C)c3ccccc3c2=O)cc1 | 3% | 7% | -7 | 25µM* | 1% | 9%
N#Cc1c(NCCN)nc(NCc2ccccc2)c2c1CCN(Cc1ccccc1)C2 | -16% | 7% | 8 | 29% | 1% | 66%
NNC(=O)Cn1c(-c2ccccn2)nc2ccccc21 | -16% | 3% | 2 | 0% | 1% | -2%
SMILES | RGS4 inhibitor | IDH1 R132H inh | LDHA inh | ClpP mod | Mito fusion yeast | ASM inhibitor
CC(=O)Nc1ccc(NC(=O)Nc2ccc(Cl)cc2)cc1 | nt | nt | -2 | nt | nt | nt
CC(C)(C)NS(=O)(=O)c1ccc(C(=O)Nc2ccc3c(c2)OCO3)cc1 | 4% | 0% | 10 | nt | 35µM* | 0%
Cn1c2ccccc2c2c(C(=O)NCC3CCCO3)cn(C3CCCC3)c(=O)c21 (stereo not given) | -37% | 0% | 4 | -22% | 4% | 3%
O=C(NC1CCCCC1)C(c1ccncc1)N(Cc1ccccc1)C(=O)c1ccc(-c2ccccc2)[nH]1 (stereo not given) | -17% | -2% | -1 | ? | -3% | -26%
O=c1c2ccccc2sn1-c1ccc(F)cc1 | -136% | -12% | -31* | -5% | -40% | 2%
Cc1ccnc(NS(=O)(=O)c2cc(-c3cc(C)no3)ccc2C)c1 | -8% | 2% | -12 | -27% | nt | nt
Cc1ccc(-n2nnnc2C(=Cc2ccc(N(C)C)cc2)c2nnnn2-c2ccc(C)cc2)cc1 | -29% | 0% | 1 | 0% | 3% | -8%
Cc1ccc2c(c1)N(CCC(=O)NC(C)C)C(=O)CO2 | 3%[11.4 µM] | 3% | -2 | 28µM* | 0% | 0%
Cc1ccc(C(=O)OCCN2CCN(c3ncc(C(F)(F)F)cc3Cl)CC2)cc1 | 23% | 6% | 0 | 14µM* | 2% | -2%
O=C(COC(=O)c1ccc(S(=O)(=O)Nc2ccccc2)cc1)NC1CCCC1 | -8% | -6% | -7 | nt | 3% | -2%
CCN(CC)CCCNC(=O)c1cn(C)c(=O)c2c1c1ccccc1n2C | ? | 4% | -2 | 4% | 0% | 8%
CCOC(=O)c1c(-c2ccccc2)csc1NC(=O)C(C)NCCCN1CCOCC1 (stereo not given) | 27% | -5% | -34* | -5% | 11% | 0%
Cc1ccc(OCC(=O)N2CCC(NC(=O)c3ccccc3)CC2)c(C)c1 | nt | nt | 9 | nt | nt | nt
CCCCCn1c(=O)[nH]c2cc(C(=O)O)ccc2c1=O | 19% | -9% | -3 | 22µM* | 13% | 224%
COc1ccc(-c2cc(C(F)F)n3ncc(C(=O)NCC4CCCO4)c3n2)cc1 (stereo not given) | -16% | 2% | -2 | 22µM* | 15% | i
O=C(CCc1ncc(-c2ccc(F)cc2)o1)Nc1cccc(C(=O)NC2CC2)c1 | nt | nt | -2 | nt | nt | nt
CCn1nnc2cc(C(=O)OCc3cc(=O)oc4cc(O)ccc34)ccc21 | nt | nt | 3 | nt | nt | nt
O=C(N=Nc1c(O)[nH]c2ccccc12)c1cc(-c2cccs2)[nH]n1 | -50% | 33% | -39* | nt | 4% | -14%
CCOC(=O)C1CCN(C(=O)Nc2ccc3oc(C)nc3c2)CC1 | -11% | 6% | 9 | 1% | -2% | 2%
CCCCc1nc(NCCNC(=O)c2ccco2)c(C#N)c2c1CSC(C)(C)C2 | -49% | -3% | 14 | 25µM* | -16% | 237%
CCCn1c(=O)[nH]c(=O)c2c1nc(-c1ccc3c(c1)OCCO3)n2CCN1CCOCC1 | 7% | 14% | -2 | 32µM* | -4% | 6%
COc1ccccc1-c1nc(-c2ccc(C)nc2OC)no1 | 33% | 3% | -10 | 14µM* | 5% | 5%
